According to PubChem BioAssay AID2284358 (EPA ToxCast):
Results filed as inconclusive are left out. Activity calls are given as the source filed them. The calls were made as follows: active = hit-call score of the fitted dose curve at least 0.9, where 1 is the maximum; inconclusive = response in the unintended direction; inactive = score below 0.9.

Biological target: zebrafish Retinoid X Receptor beta (RXRb), rxrba (gene 30530) (UniProt Q7SYN5)
Assay: ATG_zfRXRb_EcoTox2: Attagene TRANS-FACTORIAL EcoTox-2 HepG2 Assay for zebrafish Retinoid X Receptor beta (RXRb)
Protocol: ATG_EcoTox2 is a cell-based, multiplexed assay created by modifying the existing Attagene TRANS-FACTORIAL system to include a panel of nuclear receptors from some or all the following species: human (Homo sapiens), african clawed frog (Xenopus laevis), rainbow trout (Oncorhynchus mykiss), japanese medaka (Oryzias latipes), and zebrafish (Danio rerio). The ECOTOX2-FACTORIAL format uses HepG2, a human liver cell line, with measurements taken at 24 hours after chemical dosing in a 24-well plate. ATG_zfRXRb_EcoTox2 is one of 29 assay components calculated in the ATG_EcoTox2 assay. It is designed to make measurements of mRNA induction, a form of inducible reporter, as detected with fluorescence intensity signals by Reverse transcription polymerase chain reaction (RT-PCR) and Capillary electrophoresis technology.The assay endpoint ATG_zfRXRb_EcoTox2 was analyzed in the positive analysis fitting direction relative to DMSO as the negative control and baseline of activity. Using a type of inducible reporter, measures of mRNA for gain-of-signal activity can be used to understand the reporter gene at the transcription factor-level as they relate to the gene RXRb. Furthermore, this assay endpoint can be referred to as a primary readout, because this assay has produced multiple assay endpoints where this one serves a reporter gene function. To generalize the intended target to other relatable targets, this assay endpoint is annotated to the nuclear receptor intended target family, where the subfamily is non-steroidal.
Human liver HepG2 cells are transiently transfected with multiple reporter transcription units (MRTUs) in 6-well plates using FuGene 6 reagent (Roche; 3 ml FuGene/1 mg DNA). The MRTU constructs are regulated by a cis-regulating element (promoter). Each RTU expresses a GAL4-UAS that regulates the transcription of a nearby target reporter gene sequence. A major difference between the CIS and TRANS system is that in CIS activities of endogenous TFs are measured, whereas the TRANS assay evaluates changes in activities of exogenous, chimeric NR-Gal4 proteins. […] At the end of 24 hour incubation, total RNA was isolated using TriZol reagent (Invitrogen). The isolated RNA is then reverse-transcribed using oligo(dT) primer and Mo-MLV reverse transcriptase (Invitrogen) with DNAse I (Ambion) treatment for 30 min. The one-tenth of the produced cDNA was amplified by PCR using Taq DNA polymerase (Invitrogen) and two reporter sequence-specific primers. The PCR products were fluorescently labeled by primer extension with 6-arboxyfluorescein (6-FAM) 5'-labeled reporter sequence-specific primer (2 min at 95 C, 20 s at 68 C and 10 min at 72 C) and these products were digested with 5U of HpaI (New England Biolabs) for 2h at 37 C. The fragments were purified using Qiaquick PCR columns (Qiagen), analyzed on an ABI 3130xL genetic analyzer (Applied Biosystems) with peak positions identified by using a set of X-rhodamine (ROX)-labeled MapMarker1000 molecular weight standards (BioVentures). The raw capillary electrophoresis data was processed using Attagraph software (Attagene).

Chain of zebrafish Retinoid X Receptor beta (RXRb), rxrba (gene 30530) (Q7SYN5 whole entry, looked up): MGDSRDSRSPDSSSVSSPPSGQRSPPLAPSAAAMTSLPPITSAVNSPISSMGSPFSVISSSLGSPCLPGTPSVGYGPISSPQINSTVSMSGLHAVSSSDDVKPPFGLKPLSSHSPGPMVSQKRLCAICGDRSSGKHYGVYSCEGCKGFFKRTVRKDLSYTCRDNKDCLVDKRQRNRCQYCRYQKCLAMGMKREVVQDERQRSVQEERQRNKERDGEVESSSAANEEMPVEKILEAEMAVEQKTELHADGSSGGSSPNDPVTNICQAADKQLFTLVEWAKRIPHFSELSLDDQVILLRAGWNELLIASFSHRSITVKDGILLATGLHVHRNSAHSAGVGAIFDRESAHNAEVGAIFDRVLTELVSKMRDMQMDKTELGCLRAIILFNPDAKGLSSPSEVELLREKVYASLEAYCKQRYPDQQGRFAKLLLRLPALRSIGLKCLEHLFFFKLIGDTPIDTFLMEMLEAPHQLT

SMILES	outcome	AC50
CC(C)(Oc1ccc(Cl)cc1)C(=O)O	inactive	
C[C@@H]1C[C@H]2[C@@H]3CCC4=CC(=O)C=C[C@]4(C)[C@@]3(F)[C@@H](O)C[C@]2(C)[C@@]1(O)C(=O)COP(=O)(O)O	inactive	
Cc1c(C)c2c(c(C)c1O)CCC(C)(COc1ccc(CC3SC(=O)NC3=O)cc1)O2 (stereo not given)	inactive	
C=C(c1ccc(C(=O)O)cc1)c1cc2c(cc1C)C(C)(C)CCC2(C)C		597 nM (active)
Cc1ccc(C)c(OCCCC(C)(C)C(=O)O)c1	inactive	
CC(C)(Oc1ccc(CCNC(=O)c2ccc(Cl)cc2)cc1)C(=O)O	inactive	
CC(C)(Oc1ccc(C2CC2(Cl)Cl)cc1)C(=O)O (stereo not given)	inactive	
C[C@]12C=CC(=O)C=C1CC[C@@H]1[C@@H]2C(=O)C[C@@]2(C)[C@H]1CC[C@]2(O)C(=O)CO	inactive	
CC(c1cc2ccccc2s1)N(O)C(N)=O (stereo not given)	inactive	
Cc1cccc(Nc2cc(Cl)nc(SCC(=O)O)n2)c1C	inactive	
